± gives the standard deviation of the averaged measurements. Whole data set: some 33,000 sequences, median “E-score (dimensionless, -0.5 to 0.5)” near -0.046, cut for the highest 2% near 0.36. The entries come from a sample that favours the highest values as a whole.
What follows are sequences tested on T1, SpTbr T-box DNA-binding domain (GST fusion) (assay: PBM E-score of 8-mer (E-score (dimensionless, -0.5 to 0.5)); Tbr is Tbrain of the sea star Patiria miniata (Pm) or the sea urchin Strongylocentrotus purpuratus (Sp); higher = stronger binding preference). Settings: the construct has about 5 more residues each side.
T1 sequence: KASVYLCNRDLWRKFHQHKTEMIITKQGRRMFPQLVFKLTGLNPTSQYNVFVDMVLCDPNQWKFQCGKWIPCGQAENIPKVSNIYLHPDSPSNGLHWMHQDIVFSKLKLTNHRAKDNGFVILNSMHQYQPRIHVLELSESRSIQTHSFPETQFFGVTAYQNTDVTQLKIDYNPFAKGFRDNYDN
Experimental: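 Universal protein-binding microarray (Agilent AMADID 016060, 60-bp probes with a 35-bp variable region) incubated with 200 nM GST-fused Strongylocentrotus purpuratus Tbr T-box DNA-binding domain (residues 362-554) in PBS pH 7.5. Scored for every ungapped 8-mer (given with its reverse complement) as E-score (range -0.5 to 0.5; >0.45 counts as bound) and Z-score of median probe intensity. Two replicate arrays (datasets 1 and 2).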
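Note: protein at 200 nM in PBS on universal double-stranded arrays.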

Sequence	PBM E-score of 8-mer
GTCATCTA	-0.0343 ± 0.015
ATGACACA	0.327 ± 0.033
ATACCCTG	-0.119 ± 0.008
CAACACGA	0.185 ± 0.0087
ATACAGAC	-0.0432 ± 0.019
CTAATAGC	0.0334 ± 0.069
ATGATGGA	-0.179 ± 0.029
ACGAGGTG	0.419 ± 0.019
AAACCACT	-0.258 ± 0.016
GGTTCAAA	-0.343 ± 0.0085
CAGACTCA	-0.0949 ± 0.051
GGTGATAC	0.221 ± 0.028
ATCCTGTG	0.00404 ± 0.015
AACAACAA	0.102 ± 0.0091
CGGTCAGC	-0.186 ± 0.18
CGCATGGC	-0.0354 ± 0.028
AGCACCGG	-0.0409 ± 0.027
AGCAAAAG	-0.191 ± 0.046
TACAGCGA	-0.193 ± 0.038
AACACGTT	0.367 ± 0.044
GACGTTCC	-0.197 ± 0.016
CGACACGA	0.174 ± 0.041
AAACTATG	-0.131 ± 0.049
CCTGTGAA	0.363 ± 0.011
CTGAGAAC	0.0561 ± 0.038

Sequence	PBM E-score of 8-mer
GTTCAACA	-0.118 ± 0.054
TATTCTCA	0.264 ± 0.061
ACTAGGCA	-0.204 ± 0.036
TTGTTAAA	0.184 ± 0.12
CCACACTA	0.279 ± 0.029
CCACTTCA	0.108 ± 0.019
AATCTCAC	0.366 ± 0.016
CCCACCCA	0.185 ± 0.054
CGGCCCAG	-0.2798 ± 0.0014
CACTCAGG	-0.0871 ± 0.041
ATTGACAA	0.298 ± 0.026
GCGGAGAA	0.059 ± 0.053
AAAAAAGT	-0.074 ± 0.11
CCGGATCG	-0.114 ± 0.033
GGTGTCAC	0.475 ± 0.0052
ATGTGAGA	0.414 ± 0.018
ACCAACAC	0.273 ± 0.0089
GACACATC	0.363 ± 0.028
CCTAACAG	0.0988 ± 0.11
GACCTCTC	-0.153 ± 0.016
AACTAGGC	-0.0665 ± 0.022
CAGCATGA	-0.154 ± 0.015
CACCTGGC	0.389 ± 0.021
GAAATGGA	-0.101 ± 0.0095
ACAAGTGG	0.355 ± 0.012

Sequence	PBM E-score of 8-mer
GGTGTTTA	0.386 ± 0.015
ATCTCACC	0.422 ± 0.0058
CGAAGACC	-0.109 ± 0.036
GCTTCACA	0.347 ± 0.013
GACACCGC	0.244 ± 0.061
CCTGACAA	0.153 ± 0.0094
TGTTAACA	0.421 ± 0.029
GGGCGTCA	0.376 ± 0.017
AGTCGCAG	0.0537 ± 0.061
CACCTCAA	0.375 ± 0.024
CACACTCA	0.407 ± 0.0072
ACACCTCT	0.479 ± 0.0083
CGAGGTAC	-0.11 ± 0.026
ATCCAATG	-0.108 ± 0.019
ATTCACAG	0.395 ± 0.025
CATCGCAA	-0.03 ± 0.019
AGACCCAC	0.0705 ± 0.1
ATCTTCAC	0.267 ± 0.02
CCCCTTTC	-0.132 ± 0.052
AGGTGGCC	0.075 ± 0.0048
CCGCTCTC	-0.00942 ± 0.013
CGTGCAAA	0.146 ± 0.024
GGGTGATA	0.253 ± 0.0088
AGAGTGAT	0.231 ± 0.039
AGGCGGTG	-0.0537 ± 0.076

Sequence	PBM E-score of 8-mer
ATCGCGTA	0.13 ± 0.024
ATAGTGTC	0.272 ± 0.07
GGCGCGAA	0.463 ± 0.011
CAGTGTTC	0.0165 ± 0.024
CCCACCAC	-0.00552 ± 0.018
ACACTCAG	0.232 ± 0.042
ACCGTTCA	0.027 ± 0.023
ATACAGGG	-0.276 ± 0.015
CTCCCTTC	-0.214 ± 0.037
GGTTCGCA	0.378 ± 0.0054
CAAGCTTC	-0.215 ± 0.013
AGCTTTGA	-0.239 ± 0.067
CTTCTCTC	0.08 ± 0.04
ATTCTCAC	0.415 ± 0.015
GCTAGAAC	0.0971 ± 0.024
AAATGTGC	0.151 ± 0.076
CTGTGGTC	-0.0438 ± 0.0053
ATCAAATA	-0.182 ± 0.015
ACAATCAG	-0.0516 ± 0.0027
AAATGGTA	-0.152 ± 0.041
ATAACACC	0.457 ± 0.0069
AAGGATTA	-0.152 ± 0.047
ATGTGACG	0.285 ± 0.026
GTGTGACA	0.457 ± 0.0047
GGTGTGTA	0.356 ± 0.008

Sequence	PBM E-score of 8-mer
AGGTAGCA	0.0725 ± 0.016
TAAATGTA	-0.0999 ± 0.021
ACATATTC	0.203 ± 0.049
CAGCAACC	-0.109 ± 0.025
TAACCCTA	-0.15553 ± 2.1e-05
ACCTGTCG	0.37 ± 0.011
AAGTGAGA	0.4 ± 0.018
ACTCATAA	-0.0942 ± 0.0043
CCACGTGC	0.114 ± 0.074
CGAGTTAA	0.193 ± 0.008
GATTTTCC	-0.00302 ± 0.027
CAGAGTTC	-0.129 ± 0.032
ATAATCTC	-0.0752 ± 0.092
CACAAGTG	0.38 ± 0.016
ATGCCCAT	-0.184 ± 0.01
GTGTTAGA	0.384 ± 0.0066
GGAATGCC	-0.187 ± 0.06
GGTCTACA	-0.0571 ± 0.025
ATTTCGCG	0.389 ± 0.016
CCTGTCAA	0.328 ± 0.025
ACTGCCTA	-0.14 ± 0.028
AGCAGATA	-0.195 ± 0.043
CGCGACAC	0.35396 ± 0.00035
ACGAGGTA	-0.0678 ± 0.011
CCAACACC	0.4264 ± 0.0023

Sequence	PBM E-score of 8-mer
GTTGTGAA	0.4 ± 0.015
ATGATCAC	0.1861 ± 0.0015
CGACACCC	0.416 ± 0.028
GGGGGCGA	-0.0505 ± 0.016
AACAAGGT	0.271 ± 0.009
GACGCCCA	-0.0155 ± 0.091
ACTTCAAT	-0.0527 ± 0.032
ACACATCG	0.394 ± 0.014
GAACACCA	0.104 ± 0.014
ATCTCCGG	0.0811 ± 0.031
ACTGCTCG	0.0799 ± 0.013
AGGTGCTA	0.4822 ± 0.0033
AAGACCTC	0.00991 ± 0.032
ACTTGAGG	-0.00245 ± 0.078
AGTTGTCG	0.293 ± 0.033
AACACTCC	0.283 ± 0.039
TAGATCCA	-0.288 ± 0.061
CCTTGCGA	0.183 ± 0.056
CTCACCGC	0.0406 ± 0.0049
GTGTCACA	0.436 ± 0.011
ACACCCCA	0.376 ± 0.013
GCTAACAA	0.293 ± 0.03
CGCGCTAA	0.338 ± 0.0063
CAGCCAAC	0.106 ± 0.037
GCACTTAC	0.208 ± 0.017

Sequence	PBM E-score of 8-mer
GACTCTCA	0.0161 ± 0.056
GAGGCTCA	-0.129 ± 0.025
ACGCGCGC	0.189 ± 0.056
CACTCACG	0.266 ± 0.052
ATATAGGC	-0.0504 ± 0.058
CCACTTAG	-0.0238 ± 0.042
AGCTGTGA	0.393 ± 0.0083
AACTGTGC	-0.0399 ± 0.045
CCGCAAAG	-0.233 ± 0.015
CTCTCACC	0.38 ± 0.021
ATGTCATA	-0.202 ± 0.0053
CGTCAAAG	0.228 ± 0.028
CGCTTTAA	-0.169 ± 0.035
TCACCCGA	0.0108 ± 0.15
ACTCTTCG	0.113 ± 0.071
GCCGTGAC	0.199 ± 0.011
AAGGTTTG	-0.161 ± 0.046
ATGTGATA	0.254 ± 0.024
TCATTTAA	-0.193 ± 0.036
GGTGAGAC	0.3819 ± 0.0012
ACTGCGAA	0.332 ± 0.018
ACACCTCC	0.4854 ± 0.0043
CGGTGGAA	-0.0405 ± 0.033
GCGCGACA	0.3438 ± 0.0009
GGCCACTA	-0.0216 ± 0.031

Sequence	PBM E-score of 8-mer
ACACCATC	0.3674 ± 0.0022
GAACGAGC	-0.187 ± 0.063
GTCACCCA	0.203 ± 0.0083
TAGTGTCA	0.395 ± 0.032
CACTTAGG	0.117 ± 0.04
ACATGGGG	-0.06449 ± 0.00059
CAAGGTTC	0.047 ± 0.016
ACAGGTTA	0.257 ± 0.043
CTGTTAAC	0.312 ± 0.028
ACACAGAA	-0.134 ± 0.016
AACTGTGG	0.128 ± 0.0018
ATGGGCAG	-0.0503 ± 0.058
AAGAGTAT	-0.163 ± 0.024
ACGTGTCC	0.0769 ± 0.048
ATGCTCAC	0.277 ± 0.023
CGTCTACA	0.0944 ± 0.046
AGTGTGAT	0.4721 ± 0.0012
TAGTGTGA	0.453 ± 0.011
AAGCGCGA	0.369 ± 0.007
AGTGTGGG	0.399 ± 0.018
CTGGCCCC	-0.113 ± 0.035
AGGGTGAG	0.216 ± 0.048
CGAGAGTA	0.0304 ± 0.018
ACCACCAT	0.108 ± 0.082
CAGGTGTA	0.358 ± 0.0037

Sequence	PBM E-score of 8-mer
CAGTGTCG	0.266 ± 0.0072
CCCGACAA	0.154 ± 0.02
AGCATAGC	-0.135 ± 0.061
CACACATC	0.4 ± 0.013
AAGTTTAT	-0.141 ± 0.074
ATGGGAGC	-0.168 ± 0.01
CCTATGCG	0.00647 ± 0.019
GCTTATCC	0.125 ± 0.027
CAGTTCTC	0.143 ± 0.053
ACCTGTGC	0.151 ± 0.018
AAGTGCTA	0.419 ± 0.014
CCACAACC	0.113 ± 0.015
CTCGCTAA	0.232 ± 0.043
CCGGGATC	-0.0846 ± 0.051
GGGTGACA	0.4258 ± 0.0018
CTGACACC	0.4611 ± 0.0014
CGGTGCCA	0.119 ± 0.02
CTGAAGCA	-0.141 ± 0.0054
CGATCAGC	0.0172 ± 0.057
GCTGTGAC	0.161 ± 0.042
CCACTTCG	0.193 ± 0.017
CGTGTTAA	0.409 ± 0.0099
CAACACGG	0.0142 ± 0.003
AAAAGATA	-0.0313 ± 0.063

— the supplement of paper PMC4166925
